Test results: PubChem BioAssay (NCI)
This is part of a sample that, as a whole, favours compounds with a hit. Of some 79,000 tested, about 15% had one in any assay. The source made the active and inactive calls. Cut-off read from the data, not from the text of the source: active = growth inhibition above about 70%; inactive = the rest.

Assays:
[1] = NCI Yeast Anticancer Drug Screen. Data for the rad50 strain (AID 155);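 note: 0% = growth of vehicle-only cultures of the same strain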; conditions: S. cerevisiae rad50 strain growth inhibition; at 50.0 µM; hits give high values
Procedure, shortened: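 Relative growth inhibition (compound vs vehicle) was measured in yeast with a defined repair-gene alteration.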

[2] = NCI Yeast Anticancer Drug Screen. Data for the mec2-1 strain (AID 157); conditions: S. cerevisiae mec2-1 strain, at 50.0 µM, hits give high values
Procedure, shortened: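 Growth inhibition is read against vehicle-treated controls after compound exposure of the mec2-1 yeast strain, which is defective in DNA damage repair or cell cycle control.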

[3] = NCI Yeast Anticancer Drug Screen. Data for the sgs1 mgt1 strain (AID 161);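 note: 0% = growth of cultures given vehicle only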; conditions: S. cerevisiae sgs1 mgt1 strain, at 50.0 µM, hits give high values
Procedure, shortened: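 This yeast growth screen uses a strain with defined DNA-repair lesions; compound-treated growth is compared with vehicle-treated growth.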

[4] = NCI Yeast Anticancer Drug Screen. Data for the cln2 rad14 strain (AID 165);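 note: 0% = growth equal to vehicle treated cultures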; conditions: S. cerevisiae cln2 rad14 strain, at 50.0 µM, hits give high values
Procedure, shortened: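 Growth inhibition, relative to vehicle-treated controls, is the read-out. The test organism is a yeast strain with defined genetic alterations, cln2 rad14.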

[5] = NCI Yeast Anticancer Drug Screen. Data for the bub3 strain (AID 167); conditions: S. cerevisiae bub3 mutant strain, at 50.0 µM, hits give high values
Procedure, shortened: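 Screening used yeast with an engineered genetic alteration affecting cell cycle control. Compound-exposed cultures were compared with vehicle cultures, and reduced growth was taken as inhibition.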

[6] = NCI Yeast Anticancer Drug Screen. Data for the mlh1 rad18 strain (AID 175); conditions: S. cerevisiae mlh1 rad18 strain growth inhibition; at 50.0 µM; hits give high values
Procedure, shortened: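 Cells of a genetically altered yeast strain, deficient in DNA damage repair, were treated with compound. Their growth was then compared with that of vehicle-treated cultures to give inhibition.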

Measured: growth inhibition

CC(=O)c1c(-c2nc(=S)[nH]c(C)c2C(C)=O)nc(=S)[nH]c1C
inactive: [1] 15.1% | [2] 9.95% | [3] 6.3% | [4] 0.45% | [5] -1.45% | [6] 16.8%

COc1cccc(N2C(=O)C3c4[nH]c5ccc(C)cc5c4C4CCC(C(C)(C)C)CC4C3C2=O)c1 (stereo unspecified)
inactive: [1] 12.7% | [2] -20.1% | [3] 13% | [4] 2.55% | [5] 1.4% | [6] -5.55%

O=C1c2ccccc2C(=O)N1C1CCCCC1
inactive: [1] 7.15% | [2] 35.9% | [3] 22.4% | [4] -4.25% | [5] 56.4% | [6] -16.6%

CCOC(=O)C(C)N1CCCCCC1 (stereo unspecified)
inactive: [1] -28.8% | [2] -30.4% | [3] -17.8% | [4] -28.5% | [5] -8.25% | [6] -10.8%

Nc1nnc2nc(CC(=O)c3ccccc3)c(CC(=O)c3ccccc3)nn12
inactive: [1] -5.4% | [2] -2.9% | [3] 3% | [4] 32.6% | [5] -29% | [6] 16.2%

CC(=O)OC1CCCC2CCCC21 (stereo unspecified)
inactive: [1] 0.2% | [2] 5.2% | [3] 1.25% | [4] -5.7% | [5] -2.35% | [6] -3.75%

O=C(O)Cc1ccccc1[N+](=O)[O-]
inactive: [1] 8.55% | [2] -12.1% | [3] -10.9% | [4] -16.9% | [5] -21.8% | [6] -3.95%

C=CCN(CC=C)CCNc1cc(C)nc(Nc2nc3ccc(Cl)cc3[nH]2)n1
inactive: [2] 50.4% | [5] 24.9%
active: [1] 90.6% | [3] 93.2% | [4] 82% | [6] 91.5%

CC(=O)N(C)c1ccc(NC(=O)Nc2c(C)cccc2C)cc1
inactive: [1] 6.55% | [2] 10% | [3] 10.7% | [4] 4.85% | [5] 19.6% | [6] 15.6%

COc1ccc(C(C)Nc2cc(OC)c(OC)c(OC)c2)cc1 (stereo unspecified)
inactive: [1] -20.2% | [2] -14.1% | [3] -3.15% | [4] 5.5% | [5] -10.3% | [6] -15.1%

CC(C(=O)O)c1ccc(-n2nnc3c(=O)[nH][nH]c(=O)c32)cc1 (stereo unspecified)
inactive: [1] -16.2% | [2] -8.4% | [3] -12.6% | [4] -17.3% | [5] 2.8% | [6] -5.7%

Cc1cccc(-c2cc3cccnc3nc2NN=O)c1C
inactive: [1] 64.8% | [2] 68% | [4] 39.3% | [5] 67.1%
active: [3] 75.7% | [6] 76.5%

O=C(O)/C=C\c1ccc(OC(=O)c2ccccc2)cc1
inactive: [1] -1.1% | [2] -12.6% | [3] -21% | [4] -24.6% | [5] -4.95% | [6] 33.1%

CC(=O)OCC1C(=O)OCC1C(=O)N1Cc2cc3ccccc3nc2C1 (stereo unspecified)
inactive: [1] -10.6% | [2] -1.55% | [3] 13.7% | [4] -18.9% | [5] 31.2% | [6] -9.85%

C/C(=N\Nc1ccc([N+](=O)[O-])cc1)C(=O)N(C)Nc1ccccc1
inactive: [1] -6% | [2] -54.2% | [3] -38% | [4] -5.7% | [5] -59.7% | [6] -5.4%

CCCC(=O)OCC1OC(n2ccc(N)nc2=O)C(OC(=O)CCC)C1OC(=O)CCC (stereo unspecified)
inactive: [1] 18.6% | [2] -22.4% | [3] 36.3% | [4] 17.8% | [5] 10.6% | [6] 8.2%

Cc1ccc(S(=O)(=O)ON2C(=O)c3cccc4cc([N+](=O)[O-])cc(c34)C2=O)cc1
inactive: [1] 35.1% | [2] 45% | [3] 39.4% | [4] 17.4% | [5] -12.2% | [6] 8.65%

O=C1C2=Nc3ccccc3C(O)N2c2ccccc21 (stereo unspecified)
inactive: [1] 12.8% | [2] 22.4% | [3] 12% | [4] 47.4% | [5] 17.3% | [6] 8.75%

O=C1c2ccccc2C(=O)C2C3c4ccccc4C(c4ccccc43)C12 (stereo unspecified)
inactive: [1] -60.4% | [2] -61% | [3] -53.8% | [4] -9.2% | [5] -54.7% | [6] -57.5%

C/C=C\C(=O)OCC(C)COC(=O)/C=C/C (stereo unspecified)
inactive: [1] 21.7% | [2] 15.9% | [3] 4.9% | [4] 9.4% | [5] 2.65% | [6] 6.65%

C=CCNC(=O)CCCCCCC/C=C\CCCCCCCC
inactive: [1] 16.6% | [2] -8.5% | [3] -1.45% | [4] -27.6% | [5] -2.85% | [6] 9.4%

COC(=O)C1c2ccccc2CC(=O)N1NC(C)=O (stereo unspecified)
inactive: [1] 15.6% | [2] 1.65% | [3] -19.4% | [4] 9.65% | [5] 5.3% | [6] 10.4%

COc1cc2c(cc1OCc1ccccc1)NC(=O)C2
inactive: [1] 0.5% | [2] 20.2% | [3] 12.8% | [4] -7.85% | [5] -18.9% | [6] -7%

COc1cc([C@@H]2c3cc4c(cc3[C@](C)(O)[C@H]3COC(=O)[C@H]23)OCO4)cc(OC)c1OC
inactive: [1] 19.7% | [2] 10.4% | [3] 14.1% | [4] 22.8% | [5] 19.1% | [6] 11%

Cc1csc(NNC(N)=O)n1
inactive: [1] 1.65% | [2] -8.05% | [3] -63.5% | [4] -14% | [5] -42.9% | [6] -27.4%

COc1cc2c(cc1OC)C(Cc1cc(Br)c(OC)c(OC)c1)=[N+](C)CC2
inactive: [1] 1.65% | [2] 4.4% | [3] -12.4% | [4] 9.65% | [5] 1.05% | [6] 11.2%

CC(=O)Nc1ccc(S(=O)(=O)N/N=C/c2ccco2)cc1
inactive: [1] 23.1% | [2] 1.2% | [3] 5.7% | [4] -30.6% | [5] 4.1% | [6] 33.6%

Nc1ccc2c(c1)C(=O)c1cc(C(=O)O)ccc1-2
inactive: [1] 21.2% | [2] -2.55% | [3] 9.75% | [4] 15.9% | [5] 12.8% | [6] -10.1%

c1ccc2c3c(ccc2c1)CCC3
inactive: [1] -20.9% | [2] -42.9% | [3] -35% | [4] 10% | [5] -25.4% | [6] -12.4%

CCOC(=O)C(NC(=O)CC(C)C)(N1CCN(c2cc3c(cc2F)c(=O)c(C(=O)O)cn3C2CC2)CC1)C(F)(F)F (stereo unspecified)
inactive: [1] -5.8% | [2] -26.3% | [3] -0.2% | [4] 12.5% | [5] -24.9% | [6] -17.9%

O=C1C=C2CCC(c3ccc(O)cc3)CC2CC1 (stereo unspecified)
inactive: [1] -3% | [2] 7.6% | [3] -1.6% | [4] 7.65% | [5] -0.45% | [6] -8%

O=C1CC2COc3ccccc3C2=NN1c1ccccc1 (stereo unspecified)
inactive: [1] 13.6% | [2] 4.3% | [3] 4.7% | [4] 1.35% | [5] -4.15% | [6] 10.2%

Nc1cc(=O)[nH]c(SC2OC(CO)C(O)C2O)n1 (stereo unspecified)
inactive: [1] 29.1% | [2] -9.6% | [3] 9% | [4] -44.1% | [5] 0.1% | [6] 17.6%

Cc1ccccc1-c1nnc(-c2ccc3ccccc3c2)o1
inactive: [1] 7.3% | [2] -4.25% | [3] -4.65% | [4] -36.5% | [5] 1.05% | [6] -1.05%

CCCCCCCCCCCCCCCCCC(=O)N/N=C/c1cc(OC)ccc1OC
inactive: [1] 1.55% | [2] 0.05% | [3] -0.05% | [4] -25.2% | [5] -0.6% | [6] -28.9%

C=C1N(C)c2ccccc2C1(C)C
inactive: [1] 22.7% | [2] 10.2% | [3] -12.2% | [4] 29.4% | [5] 6.2% | [6] 17.3%

NS(=O)(=O)c1ccc(NC(=O)Nc2cccc(C(F)(F)F)c2)cc1
inactive: [1] 23.9% | [2] 2.55% | [3] 12.8% | [4] 12.3% | [5] 23.8% | [6] 9.85%

N#Cc1c(-c2ccccc2)cc(-c2ccccc2)n(C2OCC(O)C(O)C2O)c1=S (stereo unspecified)
inactive: [1] 5.1% | [2] 30.6% | [3] 31.5% | [4] -7.45% | [5] 3.15% | [6] -0.05%

CN1C(=O)N/C(=C\c2ccc(S(=O)(=O)N/N=C/c3ccccc3)cc2)C1=O
inactive: [1] 16.4% | [2] 44.9% | [3] 20.1% | [4] -2.55% | [5] 2.75% | [6] 39.9%

CCC(=N\NC(=S)NC)/C(C)=N\NC(=S)NC
inactive: [1] -8.3% | [2] -6.4% | [3] -6.5% | [4] -36.1% | [5] 9.1% | [6] -14.2%

NC(=O)CC1CCCCC1
inactive: [1] 8.3% | [2] -9% | [3] -7.05% | [4] 7.35% | [5] 17.2% | [6] -8.55%
